DAX1 inh-1 = DAX1 (NR0B1) inhibitors, primary screen, cell-based, HEK293, Gal4-DAX1, luciferase luminescence | Nuclear receptor subfamily 0 group B member 1 (Homo sapiens), P51843 | HEK293 Gal4-DAX1 luciferase reporter | inhibition, % at 6.75 µM | actives 0.99% (n = 340,000) | AID 504766, 2011;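 active means inhibition above the mean over all tested compounds plus 3 SD, cut at about 4.2% in these data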;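 further: 0% = DAX1-transfected cells with DMSO and 100% = empty-vector control cells with DMSO; inhibition shows as a rise in luminescence from relieved DAX1 repression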
Target sequence (P51843 207-470 limits assumed): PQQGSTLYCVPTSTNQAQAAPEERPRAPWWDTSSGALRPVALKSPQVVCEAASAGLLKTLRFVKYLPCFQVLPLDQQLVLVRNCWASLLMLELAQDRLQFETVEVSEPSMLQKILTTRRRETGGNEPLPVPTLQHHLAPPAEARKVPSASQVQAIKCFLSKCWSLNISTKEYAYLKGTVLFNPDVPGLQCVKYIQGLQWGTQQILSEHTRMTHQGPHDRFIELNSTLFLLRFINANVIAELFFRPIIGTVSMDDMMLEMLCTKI
DAX1 inh-2 = DAX1 (NR0B1) inhibitors on StAR promoter, primary screen, cell-based, luminescence, SF-1 (NR5A1), full-length DAX-1. HEK293T StAR-luciferase reporter, SF-1/DAX-1 repression relief. inhibition, % at 6.8 µM. actives 1.1% (n = 370,000);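 active means inhibition above the mean over all tested compounds plus 3 SD, cut at about 3.6% in these data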;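 further: 0% = DAX-1 cells with DMSO and 100% = cells lacking DAX-1 with DMSO; higher inhibition means more luminescence from relief of DAX-1 repression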
hcDAF-12 act = H. contortus DAF-12 nuclear receptor activators, primary screen, cell-based, luminescence, HEK293, lit1-tk-luc reporter; HEK293 hcDAF-12 lit1-tk-luc reporter; 0% DMSO, 100% Δ7-dafachronic acid; activation, % at 6.8 µM; actives 1.4% (n = 370,000);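 active means activation above the mean of all tested compounds plus 3 SD, cut at about 5.5% in these data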;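 further: 100% = response to 3 µM Δ7-dafachronic acid high control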
AHR act = AHR activators, primary screen, cell-based, luminescence, luciferase reporter, human; Aryl hydrocarbon receptor (Homo sapiens), P35869; activation, % at 5 µM; AHR-responsive luciferase reporter cells; actives 2.5% (n = 320,000); in the data active means activation above about 47%;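 further: 0% = vehicle wells and 100% = reference agonist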
ssDAF12 agonist = S. stercoralis DAF-12 nuclear receptor activators, primary screen, cell-based, luminescence, HEK293, GRIP1 co-expression, lit1-tk-luc | Nuclear hormone receptor DAF-12 (Strongyloides stercoralis) | HEK293 ssDAF-12/GRIP1 lit1-tk-luc reporter; % of 3 µM dafachronic acid response | activation, % at 6.8 µM | actives 1% (n = 370,000) | AID 652126, 2013;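 active means activation above the mean over all tested compounds plus 3 SD, cut at about 0.9% in these data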;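 further: 0% = DMSO-only wells and 100% = 3 µM delta7-dafachronic acid wells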
hgDAF-12 ag = H. glycines DAF-12 receptor agonists, primary screen, cell-based, luminescence, HEK293, GAL4 fusion, UAS-luciferase; AID 687014, 2013; actives 1.8% (n = 370,000); HEK293 GAL4-hgDAF12 UAS-luciferase reporter, agonist luminescence; normalized to butyrate control; activation, % at 6.8 µM;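 active means activation above a cutoff set at the mean of all screened compounds plus 3 SD, cut at about 10% in these data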;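 further: 0% = DMSO wells and 100% = sodium butyrate wells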
AHR act cf = AHR activators, confirmation, cell-based, luminescence, luciferase reporter, human; activation, % at 9 µM; human cells, AHR-responsive luciferase reporter; actives 87% (n = 2,300); shares compounds with AHR act; in the data active means activation above about 49%;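 further: HepG2 hepatoma cells carrying a DRE-driven firefly luciferase reporter; 0% = vehicle wells and 100% = reference agonist wells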
PXR counter = human PXR activators, counter-screen for AHR activator project, cell-based, luciferase luminescence; shares compounds with AHR act; cell-based PXR reporter; activation, % at 11.6 µM; actives 88% (n = 2,300); in the data active means activation above about 11%;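 further: human hepatoma DPX-2 cells expressing full-length human PXR; 0% = DMSO and 100% = reference agonist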
Target sequence (O75469 whole entry, looked up): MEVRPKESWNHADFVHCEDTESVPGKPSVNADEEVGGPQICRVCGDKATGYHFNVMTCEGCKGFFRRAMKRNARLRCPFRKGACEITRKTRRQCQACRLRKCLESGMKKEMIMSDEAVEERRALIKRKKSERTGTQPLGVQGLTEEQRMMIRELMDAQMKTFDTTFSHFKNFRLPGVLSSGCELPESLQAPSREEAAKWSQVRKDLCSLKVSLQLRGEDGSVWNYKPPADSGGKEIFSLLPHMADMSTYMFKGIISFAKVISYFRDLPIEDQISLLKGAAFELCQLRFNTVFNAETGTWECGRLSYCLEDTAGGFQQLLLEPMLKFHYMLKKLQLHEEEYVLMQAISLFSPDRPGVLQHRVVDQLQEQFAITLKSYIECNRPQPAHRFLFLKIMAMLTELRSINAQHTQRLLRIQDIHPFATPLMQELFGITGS
DAX1 inh confirm = DAX1 (NR0B1) inhibitors relieving SF-1 repression, confirmation, cell-based, luminescence, HEK293T, full-length DAX-1, SF-1 activated StAR promoter. shares compounds with DAX1 inh-2. HEK293T StAR-promoter luciferase reporter, SF-1/DAX-1 repression. AID 652134, 2013. inhibition, % at 6.8 µM. actives 87% (n = 2,400);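 active means inhibition above the average of every tested compound plus 3 SD, cut at about 3.8% in these data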;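 further: 0% = DAX-1 cells with DMSO and 100% = no DAX-1 control cells with DMSO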
SF1 mutant ctr = StAR reporter signal changes without DAX1, counter-screen for DAX1 inhibitor project, cell-based, luminescence, AF-2 mutant SF-1, transactivation. shares compounds with DAX1 inh-2. HEK293 StAR-luciferase, SF-1 AF2 mutant. inhibition, % at 6.8 µM. actives 78% (n = 2,400);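 active means inhibition above the mean of all tested compounds plus 3 SD, cut at about 3% in these data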;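 further: 0% = DAX-1 transfected cells with DMSO and 100% = cells without DAX-1 with DMSO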
LXRb hcDAF ctr = LXR agonists, Gal4 luciferase reporter, confirmation, counter-screen for hcDAF-12 agonist project, cell-based, luminescence, HEK293, H. contortus campaign. shares compounds with hcDAF-12 act. HEK293 Gal4-LXR tk-luc reporter, 24 h; normalized: DMSO 0%, positive control 100%. activation, % at 6.8 µM. 3,400 tested, under 10 active. AID 743027, 2013;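 active means mean percent activation of the reporter above a cutoff set as the average over tested compounds plus their standard deviation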
hcDAF12 conf = H. contortus DAF-12 receptor agonists, confirmation, cell-based, luminescence, HEK293, lit1-tk-luc, triplicate; activation, % at 6.8 µM; actives 61% (n = 3,400); AID 743032, 2013; HEK293 hcDAF-12 lit1-tk-luc reporter; % of Δ7-dafachronic acid response; shares compounds with hcDAF-12 act;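 active means mean activation across triplicate tests above the threshold derived from the earlier primary screen, cut at about 5.5% in these data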;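 further: 0% = DMSO only wells and 100% = 3 µM Δ7-dafachronic acid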
hgDAF12 conf = H. glycines DAF-12 receptor agonists, confirmation, cell-based, luminescence, HEK293, GAL4-LBD fusion | HEK293 GAL4-hgDAF12 luciferase reporter, agonist mode; percent of butyrate response | activation, % at 6.8 µM | shares compounds with hgDAF-12 ag | actives 80% (n = 3,300);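 active means mean activation over triplicate wells above the hit cutoff derived from the earlier primary screen, cut at about 11% in these data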;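 further: 0% = DMSO low control and 100% = 2 mM sodium butyrate high control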
LXRb DAF12 ctr = LXR agonists, Gal4 luciferase reporter, confirmation, counter-screen for hgDAF-12 agonist project, cell-based, luminescence, HEK293, H. glycines campaign; shares compounds with hgDAF-12 ag; 24 h; activation, % at 6.8 µM; 3,300 tested, under 10 active;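 active means mean activation of the triplicate above a set limit carried over from the primary screen, none filed active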
* hit, by the source's call; / = no result given. The list is not random: actives were taken first. Their share in the collection is about 5.7%.

SMILES	DAX1 inh-1	DAX1 inh-2	hcDAF-12 act	AHR act	ssDAF12 agonist	hgDAF-12 ag	AHR act cf	PXR counter	LXRb hcDAF ctr	hcDAF12 conf	hgDAF12 conf	LXRb DAF12 ctr	others
Cc1ccc(-c2cc(-c3cccs3)[nH]n2)c(O)c1	3	4.3*	19*	109*	2.3*	19*	118*	/	2	13*	21*	1
COc1ccc(CCC(=O)Nc2cccc(S(=O)(=O)N3CCCC3)c2)cc1OC	0	-3	-2	1	-2	-3	/	/	/	/	/	/
COc1ccc(C(O)c2nc(-c3cnc4ccccc4c3)cs2)cc1 (stereo not drawn)	/	2	2	/	0	10	/	/	/	/	/	/
Cn1c(CNc2ccc(Br)cc2)nc2ccccc21	4.7*	3	12*	108*	1.4*	14*	185*	48*	1	11*	18*	1
Cc1ccc([C@@H]2CC(=O)[C@@H]3CN(S(=O)(=O)c4ccc(C)cc4)[C@H](c4ccccc4)C[C@@H]3N2S(=O)(=O)c2ccc(Cl)cc2)cc1	1	-1	0	/	-1	-3	/	/	/	/	/	/
CC(/C=N/n1c(-c2ccco2)n[nH]c1=S)=C\c1ccco1	-1	0	-2	2	-2	-2	/	/	/	/	/	/
CCN(CC)c1ccc(Nc2nc(N3CCOCC3)c3ccccc3n2)cc1	-2	-3	-4	18	-2	-6	/	/	/	/	/	/
c1ccc2c(c1)CCN(c1nc3cc4c(cc3s1)OCO4)C2	3	4.2*	8.8*	103*	2.2*	14*	45	35*	2	8.1*	19*	1
COc1ccc(C2N=C(c3ccccc3)NC(c3ccccc3)=N2)cc1	0	0	-2	0	-1	0	/	/	/	/	/	/
COc1cccc(CNc2ccc(Br)cn2)c1O	1	4.5*	6.8*	8	1.1*	19*	/	/	1	6.0*	18*	1	DAX1 inh confirm=12*;SF1 mutant ctr=6.1*
COc1cc(F)ccc1-c1csc(C(O)c2ccc(F)c(F)c2)n1 (stereo not drawn)	/	0	-2	/	-2	3	/	/	/	/	/	/
Cc1c(C(=O)N2c3ccccc3CC2C)oc2ccccc12 (stereo not drawn)	3	5.3*	11*	85*	2.3*	18*	74*	28*	1	17*	20*	1	DAX1 inh confirm=8.8*;SF1 mutant ctr=6.1*
CC(=O)c1c(C)[nH]c(C(=O)Nc2ccc(C)c(S(=O)(=O)N(C)C)c2)c1C	4	13*	5	0	1.0*	10*	/	/	/	/	/	/	DAX1 inh confirm=15*;SF1 mutant ctr=6.7*
COc1cccc(-c2nnc(NC(=O)CCS(=O)(=O)c3ccc(F)cc3)o2)c1	0	0	0	/	-1	5	/	/	/	/	/	/
CC(C)Cn1c(/C=C/c2ccccc2)nc2ccccc21	0	3	1	84*	0	14*	119*	68*	/	/	9	0
Nc1nc(-c2cccnc2)nc2sc3c(c12)CCCC3	2	4.5*	8.7*	118*	1.5*	20*	90*	72*	1	4	15*	1
Clc1nc2ccccc2cc1/C=N/Nc1nc2ccccc2[nH]1	0	2	9.3*	83*	1.7*	14*	73*	21*	1	14*	17*	1
O=C(Nc1nc2ccc(F)cc2s1)c1cccs1	1	3	19*	99*	2.7*	18*	136*	9	1	8.1*	19*	1
Cc1ccc(C)c(NC(=S)c2ccc3ccccc3n2)c1	2	2	22*	88*	2.0*	17*	104*	16*	1	15*	17*	1
Cc1cccc(-c2noc(-c3csc([C@@H]4C[C@H](O)[C@@H](CO)O4)n3)n2)c1	/	9.8*	5	/	1	18*	/	/	/	/	20*	1	DAX1 inh confirm=16*;SF1 mutant ctr=9.5*
c1ccc(-c2nc3c(ccc4ccccc43)[nH]2)nc1	1	1	8.9*	95*	1	12*	138*	11*	0	8.1*	/	/
Cc1ccc(S(=O)(=O)N2CCC(=O)N(C(COCc3cccc(Cl)c3)Cc3ccccc3)CC2)cc1 (stereo not drawn)	-1	0	-3	-2	-2	1	/	/	/	/	/	/
CCCc1cc(=O)n2[nH]c(-c3ccc(Cl)cc3)cc2n1	2	1	3	33	1	10	/	/	/	/	/	/
